In PubChem BioAssay AID686978 (National Center for Advancing Translational Sciences (NCATS), 2013):
Among all 420,000 compounds or so, about 64,000 (15%) were called active. Inconclusive results (about 27%) are left out. The list is a sample of the results. Values without a mark were called inactive. Calls come from the whole dose curve; as a rule, active = well fitted inhibition curve with a large enough effect; inconclusive = small, poorly fitted or top-dose-only effect; inactive = flat fitted curve, though single readings scatter.

test: qHTS for Inhibitors of human tyrosyl-DNA phosphodiesterase 1 (TDP1): qHTS in cells in absence of CPT; conditions: DT40 Tdp1-/- hTDP1 cells, no CPT, ATP luminescence, 48 h; activity change, negative = growth inhibition: at 46.2 µM (top of the series); note: nearly all actives have a fitted effect of over 55% in size
Procedure, shortened: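 Chicken DT40 Tdp1-/- cells stably complemented with human TDP1 were seeded at 400 cells/well with DMSO in place of 20 nM camptothecin. After compound pinning, cells grew at least 48 hr at 37 °C; viability read by CellTiter-Glo luminescence.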
% is set by controls: 0 for no effect and ±100 for the full control effect; potency is the fitted concentration of half-maximal effect.

Row | Structure (SMILES) | activity change, negative = growth inhibition [%] | Potency
1 | COc1ccc2cc(-c3nc(Cl)c4c5c(sc4n3)CC(C)CC5)c(=O)oc2c1 (stereo not drawn) | -12.7 | 
2 | Cc1nnc(N/N=C/c2ccccn2)[nH]c1=O |  | 2.91 µM (active)
3 | O=C(O)CCCn1c(=O)c2cccn2c2ccc(F)cc21 |  | 7.31 µM (active)
4 | CCCCn1c(N)c(N(CC)C(=O)/C=C/c2ccco2)c(=O)[nH]c1=O | 21.7 | 
5 | C[C@@H]1CC[C@]2(O[C@@H](CCO)C[C@H](O)[C@H]2O)O1 | 5.06 | 
6 | CC(=O)N1CCC2(CCCN(Cc3ccc(C#N)cc3)C2)CC1 | 0.656 | 
7 | CC(C)n1c(=O)[nH]c2cc(C(=O)Nc3ccccc3)ccc21 | -17 | 
8 | COc1ccc(/C=C/C(=O)OCC(=O)NCc2cccs2)cc1OC | -1.48 | 
9 | CN(C(=O)c1ccc2c(c1)N(Cc1cccc(Cl)c1)C(=O)c1ccccc1S2=O)C1CCCCC1 (stereo not drawn) |  | 23.1 µM (active)
10 | CCC(C)NC(=O)c1nn(C)c(=O)c2ccccc12 (stereo not drawn) | -8.51 | 
11 | Cc1ccc(OCC(=O)Nc2ccc(Cl)c(-c3nc4ccccc4[nH]3)c2)cc1C | -98.6 | 
12 | O=C(COC(=O)c1ccc(F)cc1)NCCCc1ccccc1 | 16.5 | 
13 | CCOC(=O)C(Sc1ncc(C#N)c(N)n1)C(C)C (stereo not drawn) | -16.3 | 
14 | O=C(NNc1ccccc1Cl)C(O)(c1cccc(C(F)(F)F)c1)c1cccc(C(F)(F)F)c1 |  | 16.4 µM (active)
15 | Cc1ccc2nc(-c3ccc(C)c(NC(=O)Cc4ccccc4)c3)oc2c1 | -6.56 | 
16 | O=C(Nc1ccc(S(=O)(=O)NCC2CCCO2)cc1)c1ccc(F)cc1 (stereo not drawn) |  | 16.4 µM (active)
17 | Cc1nn(-c2ccccc2)c(C)c1/C=N/NC(=O)CSc1nc2ccccc2c(=O)n1-c1ccccc1 |  | 18.4 µM (active)
18 | Cc1cccc(OCCSc2nc3ccc(NC(=O)COc4ccccc4C)cc3s2)c1 | -16.9 | 
19 | COc1ccc(/C=N/n2nnnc2N)cc1OC | -7.02 | 
20 | Oc1cc(O)c2c(c1)OC(c1ccc(O)c(O)c1)C(O)C2 (stereo not drawn) | -6.57 | 
21 | C#CCOCCOCCOCCNc1nc(N2CCN(C(=O)[C@H](CCC(=O)O)n3cc(CN)nn3)CC2)nc(N2CCN(C(=O)[C@H](CCC(=O)O)n3cc(CN)nn3)CC2)n1 | -1.32 | 

Row | Structure (SMILES) | activity change, negative = growth inhibition [%] | Potency
22 | Cc1cc(Nc2cccc(F)c2)n2ncnc2n1 | -1.84 | 
23 | Cc1nnc(SCC(=O)Nn2cnnc2)s1 | -9.49 | 
24 | COc1ccc(CNc2nccs2)cc1 | -1.94 | 
25 | c1ccc(CN=C2Nc3ccccc3CS2)nc1 | -15.1 | 
26 | COc1ccc(N2CCN(C(=O)Cn3cnc4sc(C)c(S(=O)(=O)N5CCOCC5)c4c3=O)CC2)cc1 |  | 18.4 µM (active)
27 | O=S(=O)(N/N=C\c1cccn1-c1ccccc1)c1ccc2ccccc2c1 | -13.6 | 
28 | CCc1nccn1S(=O)(=O)c1cccc([N+](=O)[O-])c1 | 0.702 | 
29 | O=C(COc1ccc(S(=O)(=O)Nc2cccc(C(F)(F)F)c2)cc1)N1CCOCC1 | -13.8 | 
30 | C=CCOc1cccc(C2C(C(=O)c3ccc(C)o3)=C(O)C(=O)N2CCCn2ccnc2)c1 (stereo not drawn) | 15.9 | 
31 | CC(=O)N1N=C(c2ccccc2)OC1c1cccnc1 (stereo not drawn) | -18.3 | 
32 | COc1ccc(COC(=O)c2n[nH]c3ccccc23)cc1F | -1.31 | 
33 | CCCC/S(C)=N/S(=O)(=O)c1ccc(C)cc1 (stereo not drawn) | -0.693 | 
34 | CCOc1cccc(CC(=O)N2CCc3c([nH]c4ccccc34)C2c2ccc(F)cc2)c1OCC (stereo not drawn) |  | 25.9 µM (active)
35 | CCOc1ccc(CC(=O)Nc2ccc(S(=O)(=O)Nc3cc(C)on3)cc2)cc1OCC | 1.83 | 
36 | CCN(C(=O)COC(=O)/C=C/c1nc2ccccc2s1)C1CCS(=O)(=O)C1 (stereo not drawn) | -9.04 | 
37 | N/C(=N\OC(=O)CCn1cccc(C(F)(F)F)c1=O)c1ccc(OC(F)(F)F)cc1 | -14 | 
38 | Cc1ccccc1-c1nc(SCC(=O)N(C)c2ccccc2)c2c(=O)n(C)c(=O)n(C)c2n1 |  | 9.2 µM (active)
39 | O=C(CSc1ncnc2c1nnn2Cc1ccc(F)cc1)NC1CCCC1 | 1.56 | 
40 | Cc1cnc(C(=O)N2CCCC(N3CCN(c4ccccc4F)CC3)C2)cn1 (stereo not drawn) | -24.2 | 
41 | C[C@H](NC(=O)c1ccccc1Cl)C(=O)OCC(=O)N1CCN(c2ccccc2)CC1 | 0.465 | 
42 | CN1CCN(S(=O)(=O)c2cccc(C(=O)O)c2)CC1 | -4.32 | 

Row | Structure (SMILES) | activity change, negative = growth inhibition [%] | Potency
43 | N#C/C(=C\c1ccccc1F)c1nc2ccccc2c(=O)[nH]1 | -10.4 | 
44 | CN1CCC(N(C)C(=O)c2ccc(Cl)c(S(=O)(=O)Nc3ccc(Cl)cc3)c2)CC1 | 10.5 | 
45 | Cc1c(NC(=O)CSc2cccc3cccnc23)c(=O)n(-c2ccccc2)n1C |  | 23.1 µM (active)
46 | O=[N+]([O-])c1ccccc1/C=C/CN1CCC(O)CC1 | 10.5 | 
47 | CCOc1cc(N2CCOCC2)c(OCC)cc1NC(=O)COc1cccc2cccnc12 |  | 10.3 µM (active)
48 | COc1ccc(OCC(=O)N2CCN(C(=O)c3cccs3)CC2)cc1 | -12.1 | 
49 | Cc1ccc(-c2csc3nnc(SCC(=O)NCc4ccco4)n23)cc1 | -9.6 | 
50 | Nc1nc2c(Br)ccc(Br)c2cc1C(=O)NCCc1ccccc1 | -24.4 | 
51 | Cc1ccc(NC(=O)CSc2nc3ccccc3c3nc(CCn4cncc4C)nn23)cc1F |  | 20.6 µM (active)
52 | Cc1cc2nc3c(=O)n(Cc4ccccc4)c(=O)[nH]c3nc2cc1N | -27.9 | 
53 | O=C(NC(c1ccc(Cl)cc1)c1cnccn1)C1CCN(Cc2ccc(Cl)cc2)CC1 (stereo not drawn) |  | 20.6 µM (active)
54 | Cn1c(=O)cc(SCC(=O)N2CCN(C(=O)c3ccco3)CC2)c2ccccc21 | -1.28 | 
55 | N#Cc1ccc(OCCN2C(=O)NC3(CCSC3)C2=O)cc1 (stereo not drawn) | -4.16 | 
56 | Cc1ccc(Cl)cc1NC(=O)CCC(=O)N1CC(C)Sc2ccccc21 (stereo not drawn) |  | 18.4 µM (active)
57 | Cc1nnc(NC(=O)CSc2nc(C3CCCCC3)nc3ccccc23)s1 | -29.8 | 
58 | COc1cc(C(O)c2nc(-c3cccc(C(=O)O)c3)cs2)ccc1F (stereo not drawn) | 3.86 | 
59 | Cc1ccc(C(=O)COC(=O)CCCC(=O)NC2CCCCC2)cc1[N+](=O)[O-] | -10.4 | 
60 | O=C(COC(=O)c1cc([N+](=O)[O-])ccc1NCc1ccccc1)NC1CCCCC1 | -26.8 | 
61 | NS(=O)(=O)c1ccc(NC(=O)COC(=O)c2cc3ccccc3oc2=O)cc1 | 3.57 | 
62 | CCOC(=O)c1ccc(NC(=O)CCS(=O)(=O)c2ccc(C)cc2)cc1 |  | 20.6 µM (active)
63 | COc1cccc(NC(=O)NCCN2CCCCC2)c1 | 18.1 | 
